Results taken from PubChem BioAssay (NCI).
The panel holds about 83,000 compounds, 20% with a hit somewhere; the sample as a whole holds those more often.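 Results are percent growth after 48 hours of single-concentration exposure. 100 means growth as in untreated cells, lower positive values show inhibition; negative values down to -100 show cell death.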 Activity calls are given as the source filed them. Rule for the calls: active = growth percent below 10; inactive = the rest.

Tests used:
Test in all cases: NCI-60 one-dose screen, 48 h (100 = growth as untreated, 0 = no growth, -100 = all killed)
Details in all cases: 10 µM unless noted
[1] = system: SK-MEL-2 melanoma
[2] = system: EKVX NSCLC
[3] = system: SN12C renal
[4] = system: UO-31 renal
[5] = system: TK-10 renal
[6] = system: ACHN renal
[7] = system: CAKI-1 renal
[8] = system: A498 renal
[9] = system: MOLT-4 leukemia
[10] = system: SR leukemia
[11] = system: RPMI-8226 leukemia
[12] = system: OVCAR-8 ovarian
[13] = system: OVCAR-5 ovarian
[14] = system: OVCAR-4 ovarian
[15] = system: SK-OV-3 ovarian
[16] = system: IGROV1 ovarian
[17] = system: OVCAR-3 ovarian
[18] = system: HS 578T breast
[19] = system: NCI/ADR-RES ovarian

Measured: growth

CC1(C)OC2C(CO[Si](C)(C)C(C)(C)C)OC(n3c(I)c(C#C[Si](C)(C)C)c(=O)[nH]c3=O)C2O1 (stereo unspecified)
active: [7] -8.73% | [11] -12.2% | [14] -68.4% | [17] -41.1% | [18] 3.19%
inactive: [1] 82.1% | [2] 109% | [3] 85.7% | [4] 86.6% | [5] 109% | [6] 107% | [8] 102% | [9] 13.4% | [10] 63.6% | [12] 88.6% | [13] 92.6% | [15] 111% | [16] 96.7% | [19] 82.7%

CCN(CC)CCCNc1ccc(Nc2ccc(OC)cc2)cc1
inactive: [1] 108% | [2] 81.1% | [3] 92.3% | [4] 48% | [5] 88.2% | [6] 94.1% | [7] 84.5% | [8] 55.3% | [9] 32.7% | [10] 52.9% | [11] 64.5% | [12] 83.1% | [13] 108% | [14] 84.6% | [15] 106% | [16] 37.6% | [17] 59.6% | [19] 94.7%

CCSC1=NC2C(N(CC)C(=O)N2CC)N1/N=C/C=C/c1ccccc1[N+](=O)[O-] (stereo unspecified)
inactive: [1] 50.3% | [2] 46.5% | [3] 19.8% | [4] 34.6% | [5] 70.6% | [6] 25.1% | [7] 19.5% | [9] 15.1% | [10] 15.1% | [11] 17.3% | [13] 22.8% | [14] 42.6% | [15] 28% | [16] 15.3%
active: [8] -5.18% | [12] 8.6% | [17] -2.75% | [18] 6.38% | [19] 4.68%

N#Cc1c(N)nn(C(=O)c2ccc(NC(=O)c3ccccn3)cc2)c1-c1ccc(Cl)cc1
active: [14] -2.76% | [17] 6.15%
inactive: [1] 79.3% | [2] 49.2% | [3] 35% | [4] 54.3% | [5] 24.6% | [6] 12.9% | [7] 26% | [8] 51.1% | [9] 52.9% | [10] 50% | [11] 43.6% | [12] 18.4% | [13] 62.7% | [15] 67.2% | [16] 11.1% | [18] 28.6% | [19] 28.5%

CC1CC(C(C)(C)C)C(=O)C(C(C)(C)C)C1 (stereo unspecified)
inactive: [1] 105% | [2] 101% | [3] 105% | [4] 96.2% | [5] 98.2% | [6] 105% | [7] 105% | [8] 93.4% | [9] 104% | [10] 101% | [11] 111% | [12] 107% | [13] 99.6% | [14] 119% | [15] 105% | [16] 126% | [17] 118% | [18] 106% | [19] 114%

C=C1C(=O)O[C@H]2[C@H]1CC/C(COC(=O)C(=O)c1cn(C)c3ccc(OC)cc13)=C\CC[C@@]1(C)O[C@@H]21
active: [1] -47.2% | [2] -17.4% | [3] -51% | [4] -91.9% | [5] -61.4% | [6] -57.8% | [7] -43.6% | [8] -99.5% | [9] -16.6% | [10] 2.42% | [11] -37.5% | [12] -9.07% | [13] -18.9% | [15] -11.6% | [16] -67.7% | [17] -72.1% | [18] 3.23% | [19] 7.43%
inactive: [14] 20.3%

Cc1ccc(-n2c(-c3ccccc3)c(-c3ccccc3)c3c(SCC(=O)n4[nH]c(N)cc4=O)ncnc32)cc1
inactive: [1] 108% | [2] 87.2% | [3] 99.2% | [4] 71.9% | [5] 104% | [6] 91.2% | [7] 88.4% | [8] 114% | [9] 87.3% | [10] 103% | [11] 81.9% | [12] 83.2% | [13] 101% | [14] 96% | [15] 79.5% | [16] 79.8% | [17] 91.9% | [18] 106% | [19] 105%

N=C1C(c2nc(-c3ccc(Br)cc3)cs2)=C(O)CN1CC1CCCO1 (stereo unspecified)
inactive: [1] 89.8% | [2] 98.7% | [3] 111% | [4] 20.8% | [5] 135% | [6] 88% | [7] 90.4% | [8] 96.4% | [9] 70.3% | [10] 38.9% | [11] 48.5% | [12] 52.7% | [13] 89.2% | [14] 75% | [15] 113% | [16] 46.2% | [17] 105% | [18] 89% | [19] 76.3%
